Assays:
Assay in all cases: log2 ratio of Biotin-Ahx-Ub-VS probe labelling (fragment/DMSO); higher = less target engagement (more negative = stronger competition), active = hit call of the paper (q ≤ 0.05, log2 ratio ≤ -1)
Conditions in all cases: compound concentration: 200 uM; treatment time: 3 h
USP34 = USP34 (UniProt Q70CQ2)
Procedure, shortened: (§1)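 HEK293T lysate in Tris/CHAPS/IGEPAL buffer with protease inhibitors (495 µg per sample) was given fragment at 200 µM or vehicle for 3 h, in triplicate. It then received Biotin-Ahx-Ub-VS at 0.5 µM final for 1 h. Labelled DUBs were NeutrAvidin-enriched, digested with LysC and trypsin, and run by diaPASEF LC-MS/MS. Values are average log2 fragment/vehicle ratios by unpaired t-test on global-median-normalised Spectronaut quantities of proteins with ≥2 unique peptides.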

USP36 = target: T1, USP36 (UniProt Q9P275)
T1 sequence (whole entry): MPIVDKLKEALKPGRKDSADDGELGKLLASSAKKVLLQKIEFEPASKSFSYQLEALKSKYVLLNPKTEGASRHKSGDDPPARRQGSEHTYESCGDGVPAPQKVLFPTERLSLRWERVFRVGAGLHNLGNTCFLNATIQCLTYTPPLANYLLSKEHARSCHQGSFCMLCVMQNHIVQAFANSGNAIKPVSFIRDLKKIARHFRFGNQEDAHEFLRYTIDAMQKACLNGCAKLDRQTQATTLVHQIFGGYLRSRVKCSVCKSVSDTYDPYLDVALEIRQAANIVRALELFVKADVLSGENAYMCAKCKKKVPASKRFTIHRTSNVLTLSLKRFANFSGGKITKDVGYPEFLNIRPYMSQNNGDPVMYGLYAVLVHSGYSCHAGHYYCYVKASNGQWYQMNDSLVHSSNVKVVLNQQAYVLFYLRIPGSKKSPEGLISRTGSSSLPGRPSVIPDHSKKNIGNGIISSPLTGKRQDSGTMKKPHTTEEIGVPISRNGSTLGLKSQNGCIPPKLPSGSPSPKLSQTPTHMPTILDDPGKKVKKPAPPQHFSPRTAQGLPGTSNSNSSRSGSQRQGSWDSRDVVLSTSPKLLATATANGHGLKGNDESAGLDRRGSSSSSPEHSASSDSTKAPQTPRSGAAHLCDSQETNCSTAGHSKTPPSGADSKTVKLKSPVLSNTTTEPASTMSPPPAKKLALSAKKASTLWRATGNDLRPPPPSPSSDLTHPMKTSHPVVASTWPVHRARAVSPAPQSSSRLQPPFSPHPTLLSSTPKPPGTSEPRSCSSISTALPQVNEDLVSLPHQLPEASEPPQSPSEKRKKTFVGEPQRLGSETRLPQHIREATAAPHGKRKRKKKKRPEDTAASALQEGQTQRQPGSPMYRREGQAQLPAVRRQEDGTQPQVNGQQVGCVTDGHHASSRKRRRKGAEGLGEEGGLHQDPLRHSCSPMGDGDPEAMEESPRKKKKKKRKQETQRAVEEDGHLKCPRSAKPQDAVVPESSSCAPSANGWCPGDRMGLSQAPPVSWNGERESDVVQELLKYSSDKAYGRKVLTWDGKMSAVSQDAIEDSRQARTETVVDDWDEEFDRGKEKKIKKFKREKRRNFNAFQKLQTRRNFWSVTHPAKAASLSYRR
Procedure, shortened: as §1

USP38 = target: T2, USP38 (UniProt Q8NB14)
T2 sequence (whole entry): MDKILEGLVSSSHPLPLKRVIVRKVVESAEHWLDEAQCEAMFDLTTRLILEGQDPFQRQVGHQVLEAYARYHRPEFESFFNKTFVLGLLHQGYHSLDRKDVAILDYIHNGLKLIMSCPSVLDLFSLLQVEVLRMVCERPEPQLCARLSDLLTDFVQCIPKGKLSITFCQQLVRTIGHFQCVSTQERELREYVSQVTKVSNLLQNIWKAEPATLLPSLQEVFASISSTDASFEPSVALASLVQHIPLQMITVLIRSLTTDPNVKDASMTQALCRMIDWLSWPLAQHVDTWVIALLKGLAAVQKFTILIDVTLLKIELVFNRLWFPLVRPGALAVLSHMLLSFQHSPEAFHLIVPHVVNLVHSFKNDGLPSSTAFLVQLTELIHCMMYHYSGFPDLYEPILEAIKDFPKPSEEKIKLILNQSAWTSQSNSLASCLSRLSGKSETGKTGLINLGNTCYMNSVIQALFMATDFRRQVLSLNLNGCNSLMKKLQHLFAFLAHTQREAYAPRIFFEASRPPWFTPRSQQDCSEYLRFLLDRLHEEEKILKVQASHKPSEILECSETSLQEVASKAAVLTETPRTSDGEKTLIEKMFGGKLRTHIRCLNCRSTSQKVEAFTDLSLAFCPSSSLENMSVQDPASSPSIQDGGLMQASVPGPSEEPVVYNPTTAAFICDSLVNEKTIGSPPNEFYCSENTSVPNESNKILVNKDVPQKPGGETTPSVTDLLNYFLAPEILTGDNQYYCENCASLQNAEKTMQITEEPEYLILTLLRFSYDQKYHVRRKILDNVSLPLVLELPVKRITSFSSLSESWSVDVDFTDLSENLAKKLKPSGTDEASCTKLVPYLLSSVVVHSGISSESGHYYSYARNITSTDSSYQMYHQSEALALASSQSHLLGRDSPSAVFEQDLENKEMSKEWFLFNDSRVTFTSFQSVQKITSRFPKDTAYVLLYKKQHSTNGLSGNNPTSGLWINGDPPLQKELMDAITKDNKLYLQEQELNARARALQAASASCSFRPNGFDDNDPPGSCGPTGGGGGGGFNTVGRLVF
Procedure, shortened: as §1

USP39 = target: T3, USP39 (UniProt Q53GS9)
T3 sequence (whole entry): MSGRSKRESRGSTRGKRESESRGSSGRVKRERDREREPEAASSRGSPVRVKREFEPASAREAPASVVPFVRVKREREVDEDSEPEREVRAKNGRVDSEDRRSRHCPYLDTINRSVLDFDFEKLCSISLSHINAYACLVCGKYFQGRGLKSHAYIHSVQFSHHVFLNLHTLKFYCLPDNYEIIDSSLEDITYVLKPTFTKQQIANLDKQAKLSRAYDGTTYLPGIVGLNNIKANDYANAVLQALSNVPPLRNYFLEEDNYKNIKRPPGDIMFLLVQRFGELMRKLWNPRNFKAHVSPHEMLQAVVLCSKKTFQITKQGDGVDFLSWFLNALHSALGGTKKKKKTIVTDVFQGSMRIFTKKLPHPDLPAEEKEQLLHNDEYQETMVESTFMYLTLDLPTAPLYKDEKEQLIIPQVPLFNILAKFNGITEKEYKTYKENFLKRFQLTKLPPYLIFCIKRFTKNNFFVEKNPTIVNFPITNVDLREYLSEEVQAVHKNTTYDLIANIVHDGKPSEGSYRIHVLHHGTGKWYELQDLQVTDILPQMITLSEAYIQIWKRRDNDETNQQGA
Procedure, shortened: as §1

USP4 = target: T4, USP4 (UniProt Q13107)
T4 sequence (whole entry): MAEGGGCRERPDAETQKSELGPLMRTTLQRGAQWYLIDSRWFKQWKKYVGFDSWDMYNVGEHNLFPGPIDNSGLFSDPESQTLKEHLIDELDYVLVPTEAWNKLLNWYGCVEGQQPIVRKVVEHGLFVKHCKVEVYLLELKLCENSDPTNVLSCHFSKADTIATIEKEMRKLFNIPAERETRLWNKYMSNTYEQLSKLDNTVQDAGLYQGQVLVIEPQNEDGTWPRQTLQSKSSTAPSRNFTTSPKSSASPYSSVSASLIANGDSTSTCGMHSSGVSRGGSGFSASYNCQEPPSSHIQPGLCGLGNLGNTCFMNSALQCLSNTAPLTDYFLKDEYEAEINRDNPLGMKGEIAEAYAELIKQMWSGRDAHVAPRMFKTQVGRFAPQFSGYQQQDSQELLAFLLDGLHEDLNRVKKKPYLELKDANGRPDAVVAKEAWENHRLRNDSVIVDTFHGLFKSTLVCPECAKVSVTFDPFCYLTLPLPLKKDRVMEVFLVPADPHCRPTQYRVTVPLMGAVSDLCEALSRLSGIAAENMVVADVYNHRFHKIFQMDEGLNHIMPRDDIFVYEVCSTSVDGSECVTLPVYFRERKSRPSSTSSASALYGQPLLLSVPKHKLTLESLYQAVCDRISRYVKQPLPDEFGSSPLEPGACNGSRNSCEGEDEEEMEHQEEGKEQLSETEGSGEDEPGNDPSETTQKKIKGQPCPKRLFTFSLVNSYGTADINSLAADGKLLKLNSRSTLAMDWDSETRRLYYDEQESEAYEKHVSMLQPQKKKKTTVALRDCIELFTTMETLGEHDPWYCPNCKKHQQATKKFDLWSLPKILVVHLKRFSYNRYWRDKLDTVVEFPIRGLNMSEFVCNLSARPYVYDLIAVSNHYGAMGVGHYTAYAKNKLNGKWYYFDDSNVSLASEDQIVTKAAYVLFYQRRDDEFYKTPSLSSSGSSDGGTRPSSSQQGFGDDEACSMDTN
Procedure, shortened: as §1

Measured: log2 ratio of Biotin-Ahx-Ub-VS probe labelling

Chain of USP34 (Q70CQ2 whole entry, the tested form may be a part): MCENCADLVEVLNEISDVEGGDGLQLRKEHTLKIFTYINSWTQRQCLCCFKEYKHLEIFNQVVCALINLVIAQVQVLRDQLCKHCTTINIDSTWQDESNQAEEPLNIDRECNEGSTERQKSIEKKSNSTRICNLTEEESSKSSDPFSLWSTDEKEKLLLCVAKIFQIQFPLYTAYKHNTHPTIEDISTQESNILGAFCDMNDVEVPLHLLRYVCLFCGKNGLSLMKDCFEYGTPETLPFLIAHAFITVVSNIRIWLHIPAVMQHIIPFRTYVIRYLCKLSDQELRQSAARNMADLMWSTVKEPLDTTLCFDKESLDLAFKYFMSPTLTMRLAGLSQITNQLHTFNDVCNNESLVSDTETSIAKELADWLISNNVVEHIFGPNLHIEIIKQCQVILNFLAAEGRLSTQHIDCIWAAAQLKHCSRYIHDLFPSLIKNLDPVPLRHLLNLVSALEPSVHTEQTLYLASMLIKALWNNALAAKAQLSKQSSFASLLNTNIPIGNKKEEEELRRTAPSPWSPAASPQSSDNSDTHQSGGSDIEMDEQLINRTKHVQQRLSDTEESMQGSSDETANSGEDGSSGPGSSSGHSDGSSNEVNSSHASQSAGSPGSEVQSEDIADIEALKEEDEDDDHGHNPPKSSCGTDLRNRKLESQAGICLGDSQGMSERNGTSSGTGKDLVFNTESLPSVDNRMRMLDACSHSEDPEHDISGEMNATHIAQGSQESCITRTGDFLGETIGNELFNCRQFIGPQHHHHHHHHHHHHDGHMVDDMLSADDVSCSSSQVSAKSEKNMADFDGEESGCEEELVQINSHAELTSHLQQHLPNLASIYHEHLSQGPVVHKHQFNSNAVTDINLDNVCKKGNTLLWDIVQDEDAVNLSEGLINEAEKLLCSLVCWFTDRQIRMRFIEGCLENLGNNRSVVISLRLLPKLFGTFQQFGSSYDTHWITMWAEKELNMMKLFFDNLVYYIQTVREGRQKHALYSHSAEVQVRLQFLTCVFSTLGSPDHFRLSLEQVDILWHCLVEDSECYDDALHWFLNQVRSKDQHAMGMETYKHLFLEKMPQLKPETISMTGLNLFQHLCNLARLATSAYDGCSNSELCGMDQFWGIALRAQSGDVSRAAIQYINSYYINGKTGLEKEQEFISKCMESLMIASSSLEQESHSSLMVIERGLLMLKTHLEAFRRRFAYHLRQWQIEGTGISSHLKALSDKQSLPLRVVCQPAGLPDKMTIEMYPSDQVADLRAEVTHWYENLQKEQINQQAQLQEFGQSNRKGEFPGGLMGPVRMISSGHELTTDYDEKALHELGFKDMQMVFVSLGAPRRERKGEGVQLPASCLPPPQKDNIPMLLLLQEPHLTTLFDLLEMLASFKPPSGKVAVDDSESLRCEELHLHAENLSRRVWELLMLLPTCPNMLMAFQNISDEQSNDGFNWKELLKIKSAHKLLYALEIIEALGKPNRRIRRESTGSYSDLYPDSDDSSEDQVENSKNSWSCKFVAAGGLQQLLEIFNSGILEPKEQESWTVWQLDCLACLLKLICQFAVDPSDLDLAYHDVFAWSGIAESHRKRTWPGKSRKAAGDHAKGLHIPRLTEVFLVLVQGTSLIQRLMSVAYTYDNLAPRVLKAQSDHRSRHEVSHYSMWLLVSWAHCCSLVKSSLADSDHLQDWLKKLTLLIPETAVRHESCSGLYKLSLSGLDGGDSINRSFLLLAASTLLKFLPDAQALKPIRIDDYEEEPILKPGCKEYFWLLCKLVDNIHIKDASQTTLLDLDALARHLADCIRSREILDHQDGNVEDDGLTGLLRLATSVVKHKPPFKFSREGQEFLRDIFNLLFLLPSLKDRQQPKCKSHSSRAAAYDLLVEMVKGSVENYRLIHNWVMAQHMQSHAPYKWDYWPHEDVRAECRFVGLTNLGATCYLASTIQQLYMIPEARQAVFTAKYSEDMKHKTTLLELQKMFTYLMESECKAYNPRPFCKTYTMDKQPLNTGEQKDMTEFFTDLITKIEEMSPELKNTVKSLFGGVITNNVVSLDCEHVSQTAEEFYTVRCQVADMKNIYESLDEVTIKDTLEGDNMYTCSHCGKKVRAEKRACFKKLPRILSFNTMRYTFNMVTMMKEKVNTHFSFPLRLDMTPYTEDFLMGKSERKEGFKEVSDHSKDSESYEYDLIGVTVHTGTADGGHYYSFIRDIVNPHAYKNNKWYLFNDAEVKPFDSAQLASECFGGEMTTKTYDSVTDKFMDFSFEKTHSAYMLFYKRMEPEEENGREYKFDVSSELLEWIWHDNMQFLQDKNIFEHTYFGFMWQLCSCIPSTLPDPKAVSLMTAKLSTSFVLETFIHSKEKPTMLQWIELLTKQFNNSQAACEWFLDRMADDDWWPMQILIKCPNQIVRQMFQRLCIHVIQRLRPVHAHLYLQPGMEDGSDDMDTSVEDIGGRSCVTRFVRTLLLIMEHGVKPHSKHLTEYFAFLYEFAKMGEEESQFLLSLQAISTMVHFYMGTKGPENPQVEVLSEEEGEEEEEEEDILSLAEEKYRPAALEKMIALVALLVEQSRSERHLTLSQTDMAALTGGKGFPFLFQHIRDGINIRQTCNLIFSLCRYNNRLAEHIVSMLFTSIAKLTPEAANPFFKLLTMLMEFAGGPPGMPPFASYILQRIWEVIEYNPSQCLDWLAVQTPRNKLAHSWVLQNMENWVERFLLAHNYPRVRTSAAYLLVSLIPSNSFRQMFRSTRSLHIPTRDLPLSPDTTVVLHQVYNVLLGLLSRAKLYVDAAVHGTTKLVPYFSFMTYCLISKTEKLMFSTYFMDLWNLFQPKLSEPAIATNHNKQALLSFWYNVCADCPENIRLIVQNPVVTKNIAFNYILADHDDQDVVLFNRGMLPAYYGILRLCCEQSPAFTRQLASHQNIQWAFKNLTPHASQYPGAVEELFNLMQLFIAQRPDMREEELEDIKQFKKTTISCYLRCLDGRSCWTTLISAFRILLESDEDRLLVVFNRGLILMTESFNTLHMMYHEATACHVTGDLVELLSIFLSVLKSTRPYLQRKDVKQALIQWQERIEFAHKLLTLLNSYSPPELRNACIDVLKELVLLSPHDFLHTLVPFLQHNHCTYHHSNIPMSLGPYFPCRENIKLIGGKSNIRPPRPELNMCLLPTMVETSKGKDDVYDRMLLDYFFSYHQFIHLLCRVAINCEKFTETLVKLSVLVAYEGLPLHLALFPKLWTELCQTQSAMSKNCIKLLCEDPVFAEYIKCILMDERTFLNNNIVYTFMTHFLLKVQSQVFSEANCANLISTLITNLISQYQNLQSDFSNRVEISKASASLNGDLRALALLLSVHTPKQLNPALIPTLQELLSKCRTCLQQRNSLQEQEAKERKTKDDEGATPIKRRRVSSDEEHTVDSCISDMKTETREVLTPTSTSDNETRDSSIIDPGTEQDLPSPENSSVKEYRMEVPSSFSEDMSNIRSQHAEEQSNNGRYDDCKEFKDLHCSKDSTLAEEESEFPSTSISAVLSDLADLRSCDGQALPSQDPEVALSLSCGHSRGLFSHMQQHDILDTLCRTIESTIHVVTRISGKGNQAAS

O=C(CCl)N1CCC(c2nc3ccccc3o2)CC1
inactive: USP34 -0.0485 | USP36 -0.24 | USP38 -0.183 | USP39 0.016 | USP4 -0.231

Source: the supplement of paper PMC11732987, “Enantioselective OTUD7B fragment discovery through chemoproteomics screening and high-throughput optimisation” (Communications Chemistry, 2025)
